Consider twelve compounds from PubChem BioAssay.

SMILES strings stand for the structures.

Assay [1] relates to Human papillomavirus type 1a protein E7 (residues 44-93). Description: HPV1a E7 fragment binders on microarrays, primary screen, biochemical, small-molecule microarray, residues 44-93, 635 nm fluorescence (AID 1108).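 Further: E7 fragment applied at 1 µg/mL in TBST for 1 h at 4 C; score combines spot fluorescence with its signal to noise ratio.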 Conditions: small-molecule microarray binding, fluorescence 635 nm; higher = more signal.
Assay [2] can be described thus: modulators of HCV replicon luciferase signal, primary screen, HCV replication inhibitor project, Huh7 cells, luciferase reporter (AID 1109).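 Further: huh7 hepatoma cells harbouring a luciferase neomycin HCV replicon reporter; luciferase luminescence as measure of HCV replicon replication; test concentration not given here.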 Conditions: 48 h, higher = more signal.
For assay [3], the target named is Left-right determination factor 2 (Homo sapiens) (UniProt O00292). Description: LEFTY2 binders on small-molecule microarrays, primary screen, biochemical, small-molecule microarray, 635 nm fluorescence scan (AID 1110). Conditions: LEFTY2 binding, higher = more signal.
Assay [4] has as its target Calmodulin-1 (Homo sapiens) (UniProt P0DP23). Description: CALM1 binders on microarrays, EGTA buffer, profiling panel, biochemical, small-molecule microarray, Cy5-labelled CALM1 (AID 1111).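 Further: labelled calmodulin applied in Tris saline Tween buffer holding calcium plus EGTA and DTT.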 Conditions: Cy5-CALM1 binding fluorescence, higher = more signal.
Assay [5] has the same target. Description: calcium-bound CALM1 binders on microarrays, profiling panel, artefact control for SMM control-protein annotation, biochemical, small-molecule microarray, Cy5-labelled CALM1, plus calcium (AID 1112).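 Further: score merges spot fluorescence with signal to noise from triplicate slides.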 Conditions: Cy5-CALM1 binding fluorescence, higher = more signal.
A short description of assay [6]: small-molecule microarray binders of probe aWnt5a, primary screen, biochemical, biotinylated probe, 635/667 nm fluorescence (AID 1113).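 Further: score merges 667 nm fluorescence intensity with signal-to-noise per printed feature.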 Conditions: higher = more signal.
A short description of assay [7]: small-molecule microarray binders of probe aShh, primary screen, biochemical, biotinylated probe, 635/667 nm fluorescence (AID 1114).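 Further: probe is biotin-labelled aShh protein from a stem cell growth factor screen; measures binding of labelled protein to compounds printed on the slide; score merges feature fluorescence at 667 nm with signal-to-noise.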 Conditions: higher = more signal.
Assay [8] can be described thus: small-molecule microarray binders of probe aNog, primary screen, biochemical, biotinylated probe, 635/667 nm fluorescence (AID 1115).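 Further: probe is biotinylated aNog protein used at 0.15 µg/mL for 1 h at 4 C; z-score combines 667 nm fluorescence of each spot with its signal to noise.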 Conditions: higher = more signal.
Assay [9] addresses Torsin-1A-interacting protein 1 (Homo sapiens) (UniProt Q5JTV8). The experiment in a line: LAP1 binders from COS7 cell lysate, primary screen, small-molecule microarray, 635/667 nm fluorescence (AID 1116). Conditions: COS7-hLAP1 lysate binding, 635 nm fluorescence, higher = more signal.
Assay [10] addresses Alpha-bungarotoxin (Bungarus multicinctus) (UniProt P60615). The experiment in a line: alpha-bungarotoxin binders on microarray, profiling panel, artefact control for SMM control protein annotation, biochemical, small-molecule microarray, Alexa647 label, 635/667 nm fluorescence (AID 1117). Conditions: alpha-BTX-A647 binding fluorescence, higher = more signal.

Chain of Alpha-bungarotoxin (Bungarus multicinctus) (P60615 whole entry, looked up): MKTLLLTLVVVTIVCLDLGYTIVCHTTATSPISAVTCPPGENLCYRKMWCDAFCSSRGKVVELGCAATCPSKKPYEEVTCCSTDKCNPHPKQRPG
Chain of Left-right determination factor 2 (Homo sapiens) (O00292 whole entry, looked up): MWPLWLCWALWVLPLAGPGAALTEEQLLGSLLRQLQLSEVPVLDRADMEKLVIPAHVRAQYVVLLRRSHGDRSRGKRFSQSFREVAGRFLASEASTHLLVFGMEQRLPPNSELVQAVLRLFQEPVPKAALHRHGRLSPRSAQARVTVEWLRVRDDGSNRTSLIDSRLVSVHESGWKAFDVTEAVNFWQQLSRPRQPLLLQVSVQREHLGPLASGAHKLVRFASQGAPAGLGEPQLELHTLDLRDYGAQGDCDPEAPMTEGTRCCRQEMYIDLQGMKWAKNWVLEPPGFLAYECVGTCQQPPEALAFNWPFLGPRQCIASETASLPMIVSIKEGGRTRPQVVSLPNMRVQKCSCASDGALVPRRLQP
Chain of Torsin-1A-interacting protein 1 (Homo sapiens) (Q5JTV8 whole entry, looked up): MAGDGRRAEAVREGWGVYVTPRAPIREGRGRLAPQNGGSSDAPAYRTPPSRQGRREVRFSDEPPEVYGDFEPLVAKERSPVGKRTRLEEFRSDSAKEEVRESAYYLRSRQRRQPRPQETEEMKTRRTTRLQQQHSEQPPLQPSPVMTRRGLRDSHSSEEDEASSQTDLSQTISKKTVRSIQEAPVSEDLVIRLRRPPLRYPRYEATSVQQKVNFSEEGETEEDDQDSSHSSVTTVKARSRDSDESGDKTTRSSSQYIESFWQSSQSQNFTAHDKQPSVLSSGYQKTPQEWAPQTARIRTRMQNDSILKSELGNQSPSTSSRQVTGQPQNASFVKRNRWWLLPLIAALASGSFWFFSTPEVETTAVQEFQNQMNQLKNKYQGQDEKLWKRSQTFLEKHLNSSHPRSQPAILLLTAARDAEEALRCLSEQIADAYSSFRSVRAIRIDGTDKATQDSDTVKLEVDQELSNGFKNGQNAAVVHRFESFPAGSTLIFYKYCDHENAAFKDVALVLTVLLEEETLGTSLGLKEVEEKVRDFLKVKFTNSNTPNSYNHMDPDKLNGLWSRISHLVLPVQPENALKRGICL

Take `CC[C@@H]1O[Si](C(C)C)(C(C)C)c2c1cc(-c1cc(C)c(OC)c(C)c1)nc2-c1ccc(Oc2ccccc2)cc1`: the composite z-score was -0.871 in assay [1]; -0.389 in [3]; -0.162 in assay [4]; 0.0543 in assay [5]; -0.117 in assay [6]; -0.299 in [7]. Moreover, the composite z-score in assay [8] is -0.103; in assay [9], -0.386; in [10], 0.0748. In addition, in [2], the z-score is -0.748.
Take `Cc1ccc(S[C@]2(C(=O)NCC(F)(F)F)CC(=O)N(Cc3cc(C(F)(F)F)cc(C(F)(F)F)c3)[C@@H]2c2ccc(CO)cc2)cc1`: the composite z-score in assay [1] is -0.109; in assay [3], -0.968; in assay [4] it was -0.392; in [5] it was 0.159; in assay [6], -0.25; in assay [7], -0.356. Also, the values for the composite z-score in assay [8], in assay [9] and in assay [10] were 0.162, -0.851 and -0.633, respectively. Moreover, the z-score in assay [2] was -0.099.
On to `Cn1cccc1C(O)C1C=CC2C(=O)N(c3ccccc3)C(=O)C2N1Nc1ccccc1` (stereo not given), for which the composite z-score is 1.09 in assay [1]; 0.739 in [3]; 1.69 in assay [4]; 0.405 in assay [5]; 0.181 in assay [6]; -0.0578 in [7]. Moreover, the composite z-score worked out at 0.977 in assay [8], 1.31 in assay [9] and 1.68 in assay [10]. Further, the z-score in [2] is -0.36.
`[N-]=[N+]=Nc1ccccc1C[C@]1(C(=O)O)COC(c2ccc(OCCCO)cc2)=N1`: the composite z-score in assay [1] was 0.118; in assay [3] it was -0.856; in assay [4], 0.166; in assay [5] it was 0.897; in [6], 0.0718; in [7], 0.232. Moreover, the composite z-score is 0.253 in assay [8], -0.811 in assay [9] and -0.215 in [10]. This compound also gave a z-score in assay [2] of 0.928.
Consider `COC(=O)[C@@]1(Cc2ccc(OC)cc2)[C@H]2c3cc(C(=O)N(C)C)n(Cc4ccc(C)o4)c3C[C@H]2CN1C(=O)c1ccccc1`, for which the composite z-score was 1.42 in assay [1]; -0.466 in [3]; 0.372 in assay [4]; -0.223 in assay [5]; 0.091 in [6]; 0.596 in assay [7]. Further, the composite z-score came out at 0.243 in [8], 1.27 in assay [9] and 0.41 in assay [10]. Moreover, the z-score in [2] was -2.04.
As for `C=CCNC(=O)[C@H]1[C@@H]2C(=O)O[C@@H](c3ccccc3)[C@@H](c3ccccc3)N2[C@@H](c2ccccc2OCCO)[C@]12C(=O)N(C(=O)OCCOC)c1ccc(C#CC3(O)CCCCCC3)cc12`, the composite z-score in [1] is 1.25; in assay [3], 0.371; in assay [4] it was 1.09; in assay [5] it was 0.647; in [6], -0.0239; in [7], 0.176. Also, the figures for the composite z-score in assay [8], in assay [9] and in assay [10] were -0.168, 1.22 and 0.996, respectively. Besides, the z-score in assay [2] was -2.88.
With `COc1cc2c(cc1O)C(c1cccs1)N(Cc1cc3c(cc1Br)OCO3)CC2` (stereo not given), the composite z-score in assay [1] was 1.48; in [3] it was 0.236; in assay [4], 1.88; in assay [5] it was 0.602; in assay [6], -0.0286; in assay [7], 0.23. Further, the composite z-score worked out at 1.03 in assay [8], 1.14 in [9] and 2.08 in assay [10]. Further, the z-score in assay [2] is -2.05.
As for `O=C1OCCC=C[C@H]2OC34C=CCN(Cn5nnc6ccccc65)C(=O)[C@H]3N(CCCO)C(=O)[C@@H]4C12` (stereo not given in full), the composite z-score in assay [1] was -0.69; in assay [3] it was -1.02; in assay [4], -0.5; in [5], -0.0354; in [6], -0.112; in assay [7] it was -0.388. In addition, the values for the composite z-score in assay [8], in [9] and in assay [10] were -0.527, 0.879 and 0.204, respectively. In addition, in assay [2], the z-score was -0.642.
For `COC(=O)C/C=C/C[C@]1(O)C(=O)N(C)c2ccccc21`, the composite z-score was 0.0938 in assay [1]; 0.704 in assay [3]; -1.34 in [4]; -0.895 in assay [5]; -0.122 in assay [6]; -0.243 in assay [7]. Moreover, the composite z-score in [8] was -0.252; in [9], 0.194; in [10], 0.766. This compound also gave a z-score in assay [2] of 0.027.
For the compound `C=CC[C@]1(C(=O)N2CCOCC2)COC(c2ccc(OCCCO)cc2)=N1`, the composite z-score was 1.53 in assay [1]; -0.233 in [3]; 1.64 in [4]; -0.497 in [5]; -0.0236 in [6]; 0.381 in [7]. Further, the composite z-score worked out at 1.11 in assay [8], 1.98 in assay [9] and 2.21 in [10]. In assay [2], the z-score is -0.164.
On to `CCOC(=O)C[C@H]1[C@H](OC(=O)c2cc3ccccc3oc2=O)[C@@H](NC(=O)CC(C)C)c2cc(OCCCO)ccc2N1C(=O)c1ccc2ccccc2n1`, for which the composite z-score was 1.05 in assay [1]; 0.643 in assay [3]; -0.134 in assay [4]; -0.35 in assay [5]; -0.152 in assay [6]; -0.154 in assay [7]. Besides, the composite z-score in [8] is -0.143; in [9], 0.0785; in assay [10] it was 0.643. For the same compound, the z-score in assay [2] is -0.359.
`COc1ccccc1CN1C(=O)c2ccccc2[C@](Cc2ccccc2I)(C(=O)O)[C@@H]1c1ccc(CO)cc1`: the composite z-score in assay [1] is 1.42; in assay [3] it was 0.717; in assay [4] it was 1.36; in [5], 0.477; in [6], -0.123; in assay [7], 0.336. Further, the composite z-score in assay [8] stood at 0.182; in assay [9], 0.152; in assay [10], 1.21. In addition, the z-score in assay [2] is -0.127.
